Activity calls are given as the source filed them. How the source made its calls: active means hit-call score of the fitted dose curve at least 0.9, where 1 is the maximum; inactive means score below 0.9.

Read-out in this assay: Lipoprotein lipase (LPL), LPL (gene 4023)
As to the kind of experiment: LTEA_HepaRG_LPL: Life Technologies and Expression Analysis (LTEA) Assay for Lipoprotein lipase (LPL) using HepaRG (AID 2283515). The settings on record: mRNA level, 48 h; actives raise or lower the signal. In short, it runs like this:
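HepaRG, 48 h exposure, 8-pt half-log dilutions from 100 uM, 0.5% DMSO vehicle, duplicates; qRT-PCR (Fluidigm array) of LPL mRNA vs housekeeping genes; bidirectional curve fit relative to DMSO baseline.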
With `CSC(=O)c1cccc2nnsc12`, the molecule was classed as inactive.

As for `c1ccc(Nc2ccccc2)cc1`, the result was inactive. One may read the AC50 as the midpoint of the concentration-response curve, whichever way the signal moves. On to `CCOC(=O)NCCOc1ccc(Oc2ccccc2)cc1`, for which the AC50 is 81.6 µM (active). In the case of `CC(C)(c1ccc(O)cc1)c1ccc(O)cc1`, the molecule was called inactive. `Oc1ccc(C(c2ccc(O)cc2)C(Cl)(Cl)Cl)cc1`: the AC50 was 85 µM (active). Consider `CCOC(=O)c1ccc(O)cc1`, for which the call was inactive. Take `CCCCCOC(=O)COc1cc(N2C(=O)C3=C(CCCC3)C2=O)c(F)cc1Cl`: the outcome was inactive. For `C[C@]12CC[C@@H]3c4ccc(O)cc4C[C@@H](CCCCCCCCCS(=O)CCCC(F)(F)C(F)(F)F)[C@H]3[C@@H]1CC[C@@H]2O` (stereo partly specified), the result was inactive. With `CCCCCCC(C)OC(=O)COc1nc(F)c(Cl)c(N)c1Cl` (stereo unspecified), the molecule was called inactive. As to `N[C@@H](Cc1cc(I)c(Oc2ccc(O)c(I)c2)c(I)c1)C(=O)O`, the AC50 was 0.00787 µM (active). Regarding `CCNc1nc(N)nc(Cl)n1`, the molecule was classed as inactive. As for `COCCO`, the molecule was called inactive.

Consider `CCN(Cc1c(F)cccc1Cl)c1c([N+](=O)[O-])cc(C(F)(F)F)cc1[N+](=O)[O-]`, for which the outcome was inactive. The same measure, in the same setting: in the case of `CN(C)C(=O)Nc1ccc(Cl)c(Cl)c1` it was “inactive”; in that of `CCCCOCCOCCOCc1cc2c(cc1CCC)OCO2`, “inactive”; in that of `CCOC(=O)C(C)Oc1ccc(Oc2cnc3cc(Cl)ccc3n2)cc1` (stereo unspecified), “inactive”. For the molecule `CCSC(=O)N(CC(C)C)CC(C)C`, the molecule was called inactive. Consider `COC(=O)CSc1cc(N=c2sc(=O)n3n2CCCC3)c(F)cc1Cl`, for which the call was inactive.

In the case of `c1ccc2[nH]c(-c3cscn3)nc2c1`, the molecule was classed as inactive. On to `CCCCC(CC)COC(=O)c1ccccc1C(=O)O` (stereo unspecified), for which the result was inactive. `CCOC(=O)C(C)Oc1ccc(Oc2nc3ccc(Cl)cc3o2)cc1` (stereo unspecified): the call was inactive.

These data come from PubChem BioAssay (EPA / NIEHS).
